Bioassay records as filed in PubChem BioAssay.
NPR1 antag: human Npr1 receptor antagonism; P16066; HEK293 hNpr1 GloSensor cGMP, ANP-stimulated luminescence; Potency, µM (doses to about 46.3 µM), without a hit: at the top dose activity change, negative = inhibition, actives largely listed as inhibitors; hit rate 1.6% among 76,000; calls by dose curve; further: nearly all actives have a fitted effect of over 60% in size
Target sequence (P16066 whole entry, looked up): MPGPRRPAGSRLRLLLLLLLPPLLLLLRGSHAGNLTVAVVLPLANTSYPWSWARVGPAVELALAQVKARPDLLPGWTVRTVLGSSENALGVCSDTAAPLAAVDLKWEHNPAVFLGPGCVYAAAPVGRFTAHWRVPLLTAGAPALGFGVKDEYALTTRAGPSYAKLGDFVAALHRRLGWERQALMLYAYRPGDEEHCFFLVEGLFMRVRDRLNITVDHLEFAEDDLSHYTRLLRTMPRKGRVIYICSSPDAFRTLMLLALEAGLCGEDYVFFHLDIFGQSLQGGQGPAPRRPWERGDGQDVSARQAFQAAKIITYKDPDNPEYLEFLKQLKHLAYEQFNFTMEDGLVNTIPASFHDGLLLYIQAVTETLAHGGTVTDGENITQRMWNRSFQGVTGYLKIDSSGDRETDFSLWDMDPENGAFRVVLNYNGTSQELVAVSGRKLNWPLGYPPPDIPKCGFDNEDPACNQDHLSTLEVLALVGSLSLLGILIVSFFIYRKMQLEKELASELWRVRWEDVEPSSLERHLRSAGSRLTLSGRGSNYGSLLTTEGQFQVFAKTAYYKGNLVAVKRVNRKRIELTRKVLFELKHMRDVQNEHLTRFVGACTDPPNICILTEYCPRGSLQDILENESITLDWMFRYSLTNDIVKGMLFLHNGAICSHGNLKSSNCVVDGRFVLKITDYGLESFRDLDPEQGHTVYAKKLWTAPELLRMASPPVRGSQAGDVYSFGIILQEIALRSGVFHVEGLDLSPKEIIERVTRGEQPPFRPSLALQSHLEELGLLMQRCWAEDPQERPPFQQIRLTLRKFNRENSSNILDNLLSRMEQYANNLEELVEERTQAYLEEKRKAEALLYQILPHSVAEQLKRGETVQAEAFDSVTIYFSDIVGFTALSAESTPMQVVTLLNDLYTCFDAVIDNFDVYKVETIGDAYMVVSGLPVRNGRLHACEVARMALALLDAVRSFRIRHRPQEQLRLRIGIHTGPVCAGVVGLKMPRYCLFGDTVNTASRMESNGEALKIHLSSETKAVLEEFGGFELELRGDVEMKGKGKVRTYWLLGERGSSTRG
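HEK293 cells stably expressing human Npr1 and cGMP GloSensor pGS-40F, loaded 2 h with 2% GloSensor reagent, given compound 30 min at room temperature. Luminescence read before and 20 min after 0.1 nM hNppA.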
FLuc inh: blocks purified firefly luciferase enzyme activity; P08659; purified P. pyralis luciferase, luminescence, biochemical; Potency, µM (top dose mostly 115 µM), hits mostly inhibitors; hit rate 2.5% among 76,000; further: nearly all actives have a fitted effect of over 65% in size
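Biochemical qHTS: compound (6-point titration) added to 10uM D-luciferin plus 10uM ATP in Tris acetate pH 7.5 buffer with Mg, Tween-20 and BSA, then purified enzyme at 10nM; light output imaged.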
NIH3T3 tox: kills NIH 3T3 cells; NIH 3T3 viability, CellTiter-Glo ATP luminescence, 48-72 h; Potency, µM (titrated, usually from 96.7 µM), for the others: top-dose activity change, negative = cytotoxicity, hits mostly inhibitors; hit rate 4.3% among 94,000; AID 1345082; further: nearly all actives have a fitted effect of over 55% in size
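Cells were seeded at 400 per well, treated with pin-transferred compound, and kept 48 or 72 hr at 37 °C before CellTiter-Glo addition and luminescence imaging of cellular ATP.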
HEK cytotox: HEK 293 cell cytotoxicity. HEK 293 viability, ATP luminescence (CellTiter-Glo), 48-72 h. Potency, µM (titrated, usually from 115 µM), inactives show at the highest dose activity change, negative = cytotoxicity, most hits filed as inhibitors. hit rate 6.6% among 94,000. AID 1345083; further: nearly all actives have a fitted effect of over 60% in size
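CellTiter-Glo luminescence (cellular ATP) was read after 48 or 72 hr of compound exposure at 37 degree Celsius. Cells were HEK 293 plated at 250 cells/well.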
GPT2 inhibitor: GPT2 alanine aminotransferase inhibition; Recombinant GPT2, coupled pyruvate oxidase/HRP Amplex Red fluorescence; Potency, µM (doses to about 57.7 µM), for the others: top-dose activity change, negative = inhibition, most hits filed as inhibitors; Q8TD30; hit rate 0.25% among 100,000; further: nearly all actives have a fitted effect of over 60% in size
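Fluorescence of coupled pyruvate oxidase/HRP/Amplex Red system (50uM Amplex, 30 min, dark) reports pyruvate formed by GPT2. Enzyme reaction: 10ng/uL GPT2, 2mM L-alanine, 250uM a-KG, 30 min room temperature, pH 7.5; 50uM AOA control.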
* hit, by the source's call; i = inactive; u = inconclusive; x = not tested or not shown; ! = not confirmed by another sample; [ ] = dose if it differs, or a comment. Most compounds without a hit are left out; they make up all but 10% or so of the library. Unless noted, the call rests on the fitted dose curve; in most records, active means well fitted curve in the direction sought with a large enough effect; inconclusive means small, poorly fitted or top-dose-only effect, or another doubt; inactive means no such curve, though single readings can be large; an effect the other way counts as inactive or inconclusive. On the % scale 0 is the no-effect control and ±100 the full control effect; potency means the concentration at half of the fitted maximal effect.

SMILES | NPR1 antag | FLuc inh | NIH3T3 tox | HEK cytotox | GPT2 inhibitor
Cc1nn2c(c1-c1cccnc1N1CCOCC1)N(Cc1ccccc1)CCC2 | -27%[70.6 µM] | i | u | 63µM* | -18%[88.5 µM]
COc1cc(-c2ccc(C)s2)cc2c1OCCN(Cc1nc[nH]c1C)C2 | -8% | i | u | u | -29%
CCCN(C)c1nccnc1OC1CCN(C(=O)C2CCC2)C1 (stereo not given) | -8% | u | u | u | 3%
CC1=C[C@@H](CNC(=O)c2ccco2)[C@H](C(C)C)C[C@H]1CC(=O)N(C)Cc1ccccc1 | 1%[70.6 µM] | i | 100µM* | u | i
Cc1ccc(NC(=O)Nc2ccccc2)c(=O)n1CC(=O)N1CCN(c2ccccc2)CC1 | -1% | 11µM* | i | u | i
CCOCCOC1CCN(S(=O)(=O)c2cn(C)cn2)CC1 | 3% | i | i | -3% | i
COc1ccc(-c2noc([C@@H]3C[C@H](NCc4cccc(C#N)c4)CN3C)n2)cc1 | -28%[70.6 µM] | 40µM* | u | u | i
COc1ccc(-c2cc(N3CCCC(NC(=O)c4ccc(C)cc4)C3)n[nH]2)cc1 (stereo not given) | -9% | u | u | u | i
O=C(N[C@H]1[C@H](O)[C@H](O)C[C@@H]1c1ccc(C(F)(F)F)nc1)c1nc2ccccc2s1 | -11%[70.6 µM] | 45µM* | -22%[138 µM] | -27%[172 µM] | -11%[88.5 µM]
O=C(NC1CC1)[C@@H]1C[C@H](Oc2ccccc2)CN1C(=O)c1n[nH]c(=O)c2ccccc12 | 2% | i | 2% | 1% | i
O=C(C[C@@H]1CCNC[C@@H]1Cc1cc(CSc2ccccc2)on1)NCc1cccs1 | 0% | i | u | u | -1%
CN(Cc1ncc[nH]1)c1ccc(-c2nc(CCCc3ccccc3)no2)cn1 | u | u | u | 45µM* | -12%
COc1ccccc1-c1cccc(CN2CCC(NC(=O)Cc3ccc(F)cc3)CC2)c1 | x | x | 32µM* | u | u
CCc1noc(-c2cccc(-n3ccnc3-c3cc4n(n3)CCCNC4)c2)n1 | -6% | i | -12% | 1% | -6%[11.5 µM]
Cc1ccc(Nc2ccnc(N3CCC(NC(=O)c4cccc(Cl)c4)CC3)n2)cc1 | x | x | 40µM* | u | i
O=S(=O)(N1CCCCC1)N1CCOC(Cc2ccccc2Cl)C1 (stereo not given) | -4% | i | -24% | u | -14%
Oc1ccc(-c2cc3c(cn2)CN(Cc2ccccc2)CCN3)cc1F | -2%[70.6 µM] | 25µM* | u | u | 0%[88.5 µM]
O=C(NCc1ccccc1)c1cnc2n1CCN(Cc1ccc(F)cc1)CC2 | -11%[70.6 µM] | i | u | 28µM* | i
O=C1N[C@@H]2CCN(C(=O)c3ccc(-c4ccccc4)cc3)[C@@H]2C(=O)N1Cc1ccccc1 | -3%[70.6 µM] | u | 112µM* | u | -12%[88.5 µM]
COc1cccc([S+](=O)([O-])NC[C@@H]2CC[C@H]3C[C@@H]2C3(C)C)c1 | 9%[70.6 µM] | i | u | 100µM* | -10%[88.5 µM]
COc1ccc([C@H]2C[C@@H](O)[C@@H](O)[C@@H]2NCc2cnc3ccccc3c2)cc1 | -4%[70.6 µM] | i | u | -29%[172 µM] | 2%[88.5 µM]
CC(=O)N1C[C@@H]2CCCN3CCC[C@@H]([C@H]23)[C@H]1CCCC(=O)N1CCC(C)CC1 | 8% | i | 2% | 5% | i
Cc1ccc(-c2cn3c(n2)CO[C@@H](CNC(C)C)C3)cc1 | 2%[70.6 µM] | 40µM* | u | u | -11%[88.5 µM]
CN1CCC2(C1)CN(Cc1ccccc1)c1ccc(C(=O)Nc3ccc(F)cc3)cc12 (stereo not given) | -1%[70.6 µM] | i | 25µM* | 40µM* | i
COc1ccc2c(c1)c(CN1CCC3(CC1)CC(O)CCO3)cn2C (stereo not given) | 2% | i | -7% | 2% | 3%
SMILES | NPR1 antag | FLuc inh | NIH3T3 tox | HEK cytotox | GPT2 inhibitor
COc1cccc(CC(=O)Nc2ccc3c(N4CCCCC4)ncnc3c2)c1 | u | i | u | 32µM* | -2%
FC(F)(F)c1ccc(CN2CCCC3(CC(c4cccc(C(F)(F)F)c4)=NO3)C2)cc1 (stereo not given) | x | x | -21% | u | -7%
O=C1Cc2c(-c3ccc4c(c3)OCO4)n[nH]c2CN1CC1CCOCC1 | 3%[70.6 µM] | i | 10µM* | -28%[172 µM] | -7%[88.5 µM]
Cn1nc2n(c1=O)CCN(S(=O)(=O)c1ccc3[nH]c(=O)oc3c1)CC2 | 1% | i | i | 19% | -5%
O=C(c1coc(COc2cccc(F)c2)n1)N1CCCCC1c1nccs1 (stereo not given) | -11% | i | -27% | -7% | -3%
CCc1ccc(N2CC(c3noc(-c4sccc4C)n3)CC2=O)cc1 (stereo not given) | 0% | i | u | 79µM* | 0%
COCc1nc(-c2ccc(OC3CN(C(=O)C(C)Oc4ccccc4)C3)cc2)no1 (stereo not given) | u | i | u | 40µM* | 2%
CC(C)CNC(=O)c1cc(C2CC2)nc2c1c(C1CCCN1)nn2-c1ccccc1 (stereo not given) | x | x | 18µM* | 22µM* | 0%
COc1ccnc(-c2nnc3ccc(N(C)c4ccccc4)nn23)c1 | -13%[70.6 µM] | i | 20µM* | 45µM* | 1%[88.5 µM]
O=C1Nc2ccc(-c3ccccc3)cc2C(=O)N2CCN(C(=O)c3ccccc3)C[C@H]12 | -13%[70.6 µM] | i | u | 89µM* | u
CN1CC(=O)N(C2CCCNCC2)Cc2c(NCCCn3ccnc3)ncnc21 (stereo not given) | x | x | 1% | 2% | -7%
Fc1ccc(CNc2cc3c(cn2)NCCN(Cc2ccccc2)C3)cc1 | -10%[70.6 µM] | i | u | u | u
CCN1CCN(C(=O)CC2CCCN(c3cnn(CC)c(=O)c3)C2)CC1 (stereo not given) | 9% | i | i | 9% | i
COc1ccc(C(=O)N[C@H]2CO[C@H]3[C@@H]2OC[C@@H]3n2cc(-c3ccccc3)nn2)cc1 | -29%[70.6 µM] | i | u | u | i
Cn1nccc1OCc1cn2c(=O)n(C)cc(-c3cccc(OC(F)(F)F)c3)c2n1 | -10%[70.6 µM] | i | u | 89µM* | i
O=C(NCCn1ccn2nc(-c3ccc(F)cc3)cc2c1=O)c1ccoc1 | -13% | u | u | 50µM* | i
O=C(c1nnc(CN2CCC(F)(F)CC2)n1-c1cccnc1)N1CCC[C@@H]1C(c1ccccc1)c1ccccc1 | -6% | i | 25µM* | -24% | -28%
C=CCNC(=O)N[C@H]1CCN2C(=O)c3ccc(Cl)cc3NC(=O)[C@@H]2C1 | 3%[70.6 µM] | i | 32µM* | u | i
COc1ccc(-c2c(C(=O)Nc3cccc(Cl)c3)nc3sccn23)cc1 | x | x | u | 63µM* | i
CC1(c2ccccc2)N(Cc2cccnc2)C(=O)OC12CCN(C(=O)c1ccccc1)CC2 (stereo not given) | -6%[70.6 µM] | i | u | 1%[172 µM] | -12%[88.5 µM]
CC(C)CNC(=O)c1cc(-c2ccsc2)nc2c1cnn2C | x | x | u | 71µM* | i
Cc1cccc(NC(=O)Nc2ccc(C)n(CC(=O)O)c2=O)c1 | 2% | 16µM* | i | 12% | i
CCc1ccccc1OCC(=O)c1ccc2c(c1)N(CC(=O)Nc1ccc(F)cc1)C(=O)CO2 | -3% | i | 32µM* | 40µM* | -7%
